YjeE inh: YjeE (TsaE) inhibition, E. coli; P0AF67; Potency, µM; hit rate 0.05% among 71,000; purified YjeE enzyme, qHTS inhibition assay
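Fluorescence polarization of a BODIPY Texas Red–ADP probe (2 uM) bound to purified YjeE (10 uM) was read after 15 min room-temperature incubation with compounds. Loss of polarization marks inhibitors; ADP serves as titrated control.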
Hsp90 Hop PPI: changes Hsp90-Hop TPR2A binding signal, up or down. AlphaScreen TPR2A-His6 binding biotin-Hsp90 C-terminal peptide. Potency, µM (highest dose often 57 µM), for the others: at the highest dose activity change, negative = inhibition. hit rate 0.44% among 71,000; active = well fitted curve in either direction with a large enough effect; inconclusive = small, poorly fitted or top-dose-only effect, or another doubt; also: potency is read from the fitted curve at half-maximal effect; % is scaled to controls: 0 for no effect and ±100 for the full control effect
BRCT inh green: blocks human BRCA1 BRCT binding to phosphopeptide, green readout. P38398. BRCA1 BRCT-phosphopeptide binding, green fluorescence polarization. Potency, µM (doses to about 76.9 µM), without a hit: top-dose activity change, negative = inhibition, actives largely listed as inhibitors. hit rate 0.05% among 75,000;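 also: potency is read from the fitted curve at half-maximal effect; plate controls were peptide without protein for full effect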
Target sequence (P38398 whole entry, looked up): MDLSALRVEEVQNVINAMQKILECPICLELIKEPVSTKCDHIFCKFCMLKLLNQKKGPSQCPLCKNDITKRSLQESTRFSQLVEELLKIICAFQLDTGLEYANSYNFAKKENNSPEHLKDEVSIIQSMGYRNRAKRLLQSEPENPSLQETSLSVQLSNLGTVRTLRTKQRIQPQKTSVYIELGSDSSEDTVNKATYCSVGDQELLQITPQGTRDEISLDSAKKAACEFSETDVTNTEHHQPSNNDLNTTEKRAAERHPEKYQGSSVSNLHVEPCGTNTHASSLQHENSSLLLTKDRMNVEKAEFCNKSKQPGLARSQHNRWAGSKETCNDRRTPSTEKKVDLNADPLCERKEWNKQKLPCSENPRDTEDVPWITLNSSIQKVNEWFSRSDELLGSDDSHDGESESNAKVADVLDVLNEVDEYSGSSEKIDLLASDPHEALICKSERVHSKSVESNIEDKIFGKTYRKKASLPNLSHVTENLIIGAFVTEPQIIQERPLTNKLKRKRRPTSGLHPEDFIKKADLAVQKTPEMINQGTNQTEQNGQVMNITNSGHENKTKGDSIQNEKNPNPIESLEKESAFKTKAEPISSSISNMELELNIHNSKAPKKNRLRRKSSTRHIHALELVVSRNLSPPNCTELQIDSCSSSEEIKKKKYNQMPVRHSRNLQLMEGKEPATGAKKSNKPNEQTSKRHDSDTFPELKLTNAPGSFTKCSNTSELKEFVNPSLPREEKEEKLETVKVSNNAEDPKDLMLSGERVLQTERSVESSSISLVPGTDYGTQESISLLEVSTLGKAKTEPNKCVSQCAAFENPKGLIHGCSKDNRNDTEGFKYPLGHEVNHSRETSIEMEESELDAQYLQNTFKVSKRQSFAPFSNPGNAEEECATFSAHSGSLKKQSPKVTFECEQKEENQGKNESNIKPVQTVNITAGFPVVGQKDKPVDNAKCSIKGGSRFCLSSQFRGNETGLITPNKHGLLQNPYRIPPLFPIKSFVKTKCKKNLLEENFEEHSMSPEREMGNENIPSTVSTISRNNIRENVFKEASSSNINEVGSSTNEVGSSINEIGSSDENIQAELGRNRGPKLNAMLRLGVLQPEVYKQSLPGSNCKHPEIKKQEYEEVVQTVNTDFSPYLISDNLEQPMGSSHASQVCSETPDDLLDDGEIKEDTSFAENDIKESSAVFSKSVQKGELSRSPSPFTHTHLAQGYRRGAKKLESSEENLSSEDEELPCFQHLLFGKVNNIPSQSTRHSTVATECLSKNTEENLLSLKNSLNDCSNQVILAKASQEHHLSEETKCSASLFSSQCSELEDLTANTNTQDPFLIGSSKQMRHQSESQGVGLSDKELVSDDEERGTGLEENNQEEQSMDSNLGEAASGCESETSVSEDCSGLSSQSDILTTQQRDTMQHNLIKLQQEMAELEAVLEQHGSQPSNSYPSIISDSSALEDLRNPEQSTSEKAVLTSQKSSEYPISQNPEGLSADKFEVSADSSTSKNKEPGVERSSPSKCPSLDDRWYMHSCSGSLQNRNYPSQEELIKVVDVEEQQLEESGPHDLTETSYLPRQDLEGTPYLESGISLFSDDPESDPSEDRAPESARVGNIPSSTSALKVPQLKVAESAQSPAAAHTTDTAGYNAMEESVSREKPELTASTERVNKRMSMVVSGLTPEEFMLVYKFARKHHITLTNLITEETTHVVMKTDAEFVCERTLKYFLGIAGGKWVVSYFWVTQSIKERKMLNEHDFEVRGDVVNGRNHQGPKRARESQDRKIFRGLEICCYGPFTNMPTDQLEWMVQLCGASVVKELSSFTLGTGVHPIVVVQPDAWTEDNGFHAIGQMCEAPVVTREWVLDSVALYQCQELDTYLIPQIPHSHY
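Fluorescence polarization: His-tagged BRCT (~35 kDa BRCA1 C-terminus, 250 nM) bound to 100 nM fluorescein-labeled phosphorylated 10-aa BACH1 peptide, pH 7.3 phosphate buffer with DTT and Tween 20. Compounds incubated 12 min at room temperature; inhibition read as lowered polarization.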
Pol III holo inh: blocks replication by bacterial DNA polymerase III holoenzyme; reconstituted DNA polymerase III holoenzyme replication, biochemical; Potency, µM (titrated, usually from 57.1 µM), without a hit: top-dose activity change, negative = inhibition; hit rate 0.25% among 71,000; also: potency is read from the fitted curve at half-maximal effect; % is scaled to controls: 0 for no effect and ±100 for the full control effect
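Reconstituted *E. coli* holoenzyme (0.35 nM Pol III, 1 nM beta, 154 nM SSB, 2 nM primase) was preincubated with compound for 15 min at RT. Synthesis on 1.4 nM ssM13Gori ran 35 min, then was stopped with PicoGreen/EDTA and read as dsDNA fluorescence.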
Tau filament bind: binds recombinant human tau filaments; hit rate 2% among 71,000; AID 596; Potency, µM (titrated, usually from 57.1 µM), without a hit: top-dose activity change, negative = inhibition; recombinant tau filaments, thioflavin S fluorescence, 15 h; filaments grown with octadecylsulfate alongside compound;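 also: potency is read from the fitted curve at half-maximal effect; % is scaled to controls: 0 for no effect and ±100 for the full control effect; actives lower thioflavin S fluorescence by blocking filaments or displacing dye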
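Read-out: ThS fluorescence, 450 nm excitation/510 nm emission; lower signal marks blocked filament formation or displaced dye. Tau at 1 uM with 30 uM ODS, 10 uM ThS, 5 mM DTT, 100 mM NaCl, 10 mM HEPES pH 7.4; 15 h, 37 C.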
BRCT PPI red: inhibitors of human BRCA1 BRCT-phosphoprotein interaction (red fluorophore); P38398; BRCT-phosphopeptide binding, red fluorescence polarization; Potency, µM (top dose mostly 76.9 µM), for the others: top-dose activity change, negative = inhibition, usual class: inhibitors; hit rate 0.03% among 75,000; AID 892; also: % is scaled to controls: 0 for no effect and ±100 for the full control effect
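Fluorescence polarization: 100 nM His-tagged BRCA1 BRCT with 100 nM TAMRA-labelled phospho-BACH1 decapeptide, phosphate buffer pH 7.3 with 150 mM NaCl, DTT, 0.01% Tween 20; 12 min RT. Binding inhibition seen as FP decrease.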
Hsp90 TPR2A CRC: confirmation and counter-screen of Hsp90 TPR2A co-chaperone interaction disrupters; shares compounds with Hsp90 Hop PPI; activity, negative = inhibition, % at 40 µM or 46 µM, hits read low; AID 632; hit rate 100% among 45; AlphaScreen TPR2A-His6 / biotin-Hsp90 peptide binding;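 active = compound lowering the Hsp90 and TPR2A binding signal, whether or not the linker counterscreen also flagged it as an artifact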
tau ThS displ: tau filament binding by ThS displacement; hit rate 40% among 60; shares compounds with Tau filament bind; recombinant tau filaments, Thioflavin S fluorescence displacement; Potency, µM; calls by dose curve
aSyn ThS bind: alpha-synuclein fibril binding by ThS displacement; hit rate 40% among 60; Potency, µM; AID 937; recombinant alpha-synuclein fibrils, ThS fluorescence displacement; shares compounds with Tau filament bind; calls by dose curve
Abeta ThS bind: displaces Thioflavin S from Abeta1-42 fibrils; shares compounds with Tau filament bind; Abeta1-42 fibrillization, thioflavin S fluorescence, overnight 37 C; Potency, µM; hit rate 50% among 60; AID 956; calls by dose curve
* hit, by the source's call; i = inactive; u = inconclusive; x = no result given; [ ] = remark or other dose. Rows were chosen to be rich in hits. Some 2.4% of all compounds tested hit in one or more screens of this group. Unless noted, calls follow the shape of the dose curve; as a rule, active = well fitted curve in the direction sought with a large enough effect; inconclusive = small, poorly fitted or top-dose-only effect, or another doubt; inactive = no such curve, though single readings can be large; an effect the other way counts as inactive or inconclusive.

SMILES	YjeE inh	Hsp90 Hop PPI	BRCT inh green	Pol III holo inh	Tau filament bind	BRCT PPI red	Hsp90 TPR2A CRC	others
CCOC(=O)C1=C(CSc2nccn2C)NC(=O)NC1c1ccc2c(c1)OCO2 (stereo unspecified)	i	-6.3%	-3.1%	-2.4%	8.4%	0.8%	x
Cc1ccc(S(=O)(=O)CCc2nnc(NC(=O)c3ccccn3)s2)cc1	i	6.31µM*	0.9%	-0.7%	7.5%	-0.5%	-99.6*[alpha-screen platform artifact]
O=C(NCCCn1ccnc1)Nc1ccc(Cl)c(Cl)c1	i	7.94µM*	0.4%	-5.9%	-2.0%	-0.7%	-98.1*[alpha-screen platform artifact]
COc1cccc2c1C(=O)c1c(O)c3c(c(O)c1C2=O)C[C@@](O)(C(=O)CO)C[C@H]3O[C@H]1C[C@@H](N)[C@H](O)[C@@H](C)O1.[W]	i	-5.3%[11 µM]	9.5%[15.4 µM]	u	-25.6%[11.4 µM]	-10.8%[15.4 µM]	x	tau ThS displ=4.24µM*;aSyn ThS bind=7.11µM*;Abeta ThS bind=2.75µM*
Cc1ccc(S(=O)(=O)NC(=O)c2cc(C)n(CCCn3ccnc3)c2C)cc1	i	3.98µM*	-0.2%	4.6%	-1.2%	-0.1%	-99.9*[alpha-screen platform artifact]
O=C(CSc1cccc2cccnc12)N1CCCC1	i	10µM*	0.4%	-4.5%	-14.8%	1.2%	-98.5*[alpha-screen platform artifact]
C[N+](C)(C)CC(=O)N/N=C\c1ccncc1	i	-2.6%[11 µM]	0.0%[15.4 µM]	-15.1%[11.4 µM]	9.9%[11.4 µM]	-1.0%[15.4 µM]	x
CCOC(=O)OCC1OC(c2ccccc2)C=CC1Oc1ccc2oc(=O)cc(C)c2c1 (stereo unspecified)	x	x	-2.3%[15.4 µM]	x	x	2.8%[15.4 µM]	x
C[C@H](NC(=O)[C@@H]1C[C@H]1[C@@H](NC(=O)OCc1ccccc1)c1ccccc1)c1ccccc1	i	3.4%	-0.5%	-1.4%	i	2.0%	x
O=C(CN1CC(=O)Oc2ccccc21)OCC(=O)c1ccccc1	i	3.16µM*	-4.1%	-6.4%	-4.5%	-1.3%	-99.7*[alpha-screen platform artifact]
COCC(=O)N1CCC2(CCN(Cc3ccc(C#N)cc3)CC2)CC1	i	-6.9%	-0.4%	-4.7%	10.8%	0.2%	x
CCOC(=O)CCCCC(=O)c1[nH]c(=O)[nH]c1CSc1nc(C)cc(=O)[nH]1	i	1µM*	-0.1%	-1.1%	12.5%	-1.5%	-99.6*[alpha-screen platform artifact]
Cc1ccc(S(=O)(=O)CCc2nnc(NC(=O)c3cnccn3)s2)cc1	i	-5.8%	1.1%	0.9%	1.8%	0.1%	x
COc1cc(NC(=O)c2ccccc2)c(OC)cc1NC(=O)CN1CCOCC1	i	-4.9%	2.5%	-5.5%	-22.9%	0.8%	x
CC(C)c1cc(Nc2cccc(O)c2)cc(C(C)C)c1O	i	u	0.1%	-3.3%	7.94µM*	-4.9%	x	tau ThS displ=4.94µM*;aSyn ThS bind=3.64µM*;Abeta ThS bind=3.45µM*
CN1CCN(Cc2cc(COCc3ccccc3)c3cccnc3c2O)CC1	i	1.58µM*	-0.3%	-5.8%	2.1%	1.7%	-99.6*[alpha-screen platform artifact]
Cc1nnc(N2CCN(Cc3ccccc3)CC2)[nH]c1=O	i	-6.0%	-0.2%	0.5%	2.2%	1.9%	x
Cc1ccc(C(=O)O)cc1	i	2.4%	1.3%	-1.2%	8.8%	-2.0%	x
O=C(c1cc(-c2ccco2)on1)N1CCN(c2ccccc2)CC1	i	-2.1%	1.0%	-5.8%	-21.4%	-1.1%	x
CCOC(=O)CCCCC(=O)c1[nH]c(=O)[nH]c1CSc1nc2ccccc2[nH]1	i	2.51µM*	0.4%	-5.4%	-8.9%	-2.7%	-99.6*[alpha-screen platform artifact]
CC1CCC2C(=O)N3CCCC3C(=O)N2C1c1ccc(Br)cc1 (stereo unspecified)	x	x	-1.4%[15.4 µM]	x	x	-1.3%[15.4 µM]	x
Cc1cc(C)n(-c2nnc(C)c(=O)[nH]2)n1	i	1.58µM*	0.9%	-0.8%[11.4 µM]	-5.9%[11.4 µM]	-2.8%	-99.9*[alpha-screen platform artifact]
CC(=O)OC[C@@H]1O[C@@H](O/N=C2/C[C@@H](O)[C@@H](O)[C@@H]3[C@@H]4C(=O)N(Cc5ccc6c(c5)OCO6)C(=O)[C@H]4CC[C@H]23)[C@H](OC(C)=O)[C@H](OC(C)=O)[C@@H]1OC(C)=O	x	x	0.1%[15.4 µM]	x	x	1.7%[15.4 µM]	x
COCC(=O)N1CCC2(CC1)CCN(c1ccccc1)CC2	i	1.1%	-1.2%	-9.2%	-15.6%	-0.2%	x
OCc1ccnc2c(O)cccc12	i	3.16µM*	-0.9%	-7.3%	-8.0%	0.9%	-99.6*[alpha-screen platform artifact]
SMILES	YjeE inh	Hsp90 Hop PPI	BRCT inh green	Pol III holo inh	Tau filament bind	BRCT PPI red	Hsp90 TPR2A CRC	others
CCOc1ccc(C(=O)CCNC(Cc2cnc[nH]2)C(=O)O)cc1 (stereo unspecified)	i	u	-0.3%	-2.1%[11.4 µM]	-0.7%[11.4 µM]	0.7%	-92.7*[alpha-screen platform artifact]
CCOC(=O)CCCCC(=O)c1[nH]c(=O)[nH]c1CN1CCOCC1	i	2.51µM*	-1.7%	3.7%	5.3%	-1.0%	-98.6*[alpha-screen platform artifact]
O=C(Nc1cccc(C(=O)N2CCOCC2)c1)c1ncn[nH]1	i	25.1µM*	-1.4%	-1.3%	6.0%	-0.6%	-83.3*[alpha-screen platform artifact]
COc1cccc(CNc2ccc(S(N)(=O)=O)cc2)c1OC	i	-3.1%	1.5%	1.6%	-0.9%	1.0%	x
Nc1nc(N)nc(-c2ccccn2)n1	i	7.94µM*	-3.3%	-1.9%	6.1%	-0.5%	-99.3*[alpha-screen platform artifact]
N#CCCn1c(=O)c(-c2cccc(C#N)c2)nc2cnc(Oc3ccccc3)nc21	i	-7.7%	-0.7%	-10.5%	-14.3%	-2.5%	x
